The values that follow come from PubChem BioAssay (NCI).

Compounds without any hit were thinned out: in the full panel of roughly 79,000, 15% have a hit. A number with no mark means an inactive call. Active and inactive are the calls of the source. No stated cut-off is given here; in the data, active means growth inhibition above about 70%; inactive means the rest.

Test [1] can be described thus: NCI Yeast Anticancer Drug Screen. Data for the rad50 strain (AID 155).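 Further: 0% = growth of vehicle-only cultures of the same strain.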 As to conditions: S. cerevisiae rad50 strain growth inhibition; at 50.0 µM; stronger effect = higher value. The method in brief: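 Compounds were tested on a yeast strain with an engineered DNA damage repair alteration; the reported value is growth inhibition normalised to vehicle treatment.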
Test [2] in a line: NCI Yeast Anticancer Drug Screen. Data for the mec2-1 strain (AID 157). To be noted: S. cerevisiae mec2-1 strain, at 50.0 µM, stronger effect = higher value. The gist of the method:
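Compounds were applied to mec2-1 yeast cells. Their growth was then compared with that of vehicle-treated cultures to give growth inhibition.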

Test [3] in a line: NCI Yeast Anticancer Drug Screen. Data for the sgs1 mgt1 strain (AID 161).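 Further: 0% = growth of cultures given vehicle only.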 To be noted: S. cerevisiae sgs1 mgt1 strain, at 50.0 µM, stronger effect = higher value. The gist of the method:
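Yeast cells carrying a defined DNA-repair defect were exposed to test compounds. Growth inhibition was measured relative to vehicle-treated controls.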

Test [4] is described as follows: NCI Yeast Anticancer Drug Screen. Data for the cln2 rad14 strain (AID 165).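 Further: 0% = growth equal to vehicle treated cultures.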 As to conditions: S. cerevisiae cln2 rad14 strain, at 50.0 µM, stronger effect = higher value. The gist of the method:
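Strain: cln2 rad14 yeast, altered in cell cycle control and DNA damage repair. Read-out: growth inhibition vs vehicle.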

Test [5] is described as follows: NCI Yeast Anticancer Drug Screen. Data for the bub3 strain (AID 167). To be noted: S. cerevisiae bub3 mutant strain, at 50.0 µM, stronger effect = higher value. The gist of the method:
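Growth of a checkpoint-deficient yeast mutant is measured after compound exposure. Values represent inhibition relative to vehicle.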

Test [6] is described as follows: NCI Yeast Anticancer Drug Screen. Data for the mlh1 rad18 strain (AID 175). As to conditions: S. cerevisiae mlh1 rad18 strain growth inhibition; at 50.0 µM; stronger effect = higher value. The method in brief: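 A repair-deficient yeast strain is exposed to test compound, and growth is scored relative to vehicle-treated controls.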

For the compound `O=c1c2[nH]cnc2n(-c2ccccc2)c(=S)n1-c1ccccc1`, the growth inhibition in test [1] is 6.5%; in test [2], 1.8%; in test [3], -26.1%; in test [4] it was -6.55%; in test [5] it was -26.9%; in test [6], 13.8%.

As for `CC(=O)OCC1OC(n2c(-c3ccc(Cl)cc3)cc(-c3ccccc3)c(C#N)c2=S)C(OC(C)=O)C(OC(C)=O)C1OC(C)=O` (stereo not drawn), the growth inhibition is 20.6% in test [1]; -9.25% in test [2]; 6.5% in test [3]; 2.8% in test [4]; 17.8% in test [5]; 14.2% in test [6].

Consider `O=C(O)c1nc(Cl)c(Cl)[nH]c1=O`, for which the growth inhibition in test [1] was -15.3%; in test [2], -29.6%; in test [3] it was 8.6%; in test [4], -65.6%; in test [5], 2.5%; in test [6] it was 3.6%.

Regarding `Cc1ccc(S(=O)OC2C3CC4CC(C3)CC2C4)cc1` (stereo not drawn), the growth inhibition is 6.65% in test [1]; 10.3% in test [2]; 0.2% in test [3]; 30.8% in test [4]; 1.25% in test [5]; 0.75% in test [6].

For `CC(=O)c1ccc(Cl)c(Cl)c1`, the growth inhibition in test [1] was -3.6%; in test [2] it was -0.5%; in test [3] it was -3.75%; in test [4] it was 14.9%; in test [5] it was 4.7%; in test [6], -15.3%.

Turning to `CC(=O)CCCCO`, the growth inhibition was -6.8% in test [1]; -2.5% in test [2]; 10.8% in test [3]; -8.55% in test [4]; 2.8% in test [5]; -18.1% in test [6].

As to `[N-]=[N+]=Nc1ccccc1-c1ccccc1[N+](=O)[O-]`, the growth inhibition is 35% in test [1]; -6.3% in test [2]; 40.3% in test [3]; 0.4% in test [4]; -6.4% in test [5]; 28.6% in test [6].

Consider `O=C(Cl)CCc1ccnc2ccccc12`, for which the growth inhibition in test [1] was 0.5%; in test [2], 3.25%; in test [3] it was 4.2%; in test [4] it was -8.45%; in test [5] it was 2.4%; in test [6] it was 11.2%.

For `Nc1ncnc2nc(N3CCN(CCO)CC3)[nH]c12`, the growth inhibition was 9.45% in test [1]; -8.75% in test [2]; -34.1% in test [3]; -29.5% in test [4]; -26.2% in test [5]; -12.5% in test [6].

For `CCOC(=O)C1CC1c1ccccc1` (stereo not drawn), the growth inhibition is 6.1% in test [1]; -7.9% in test [2]; -0.25% in test [3]; -8.65% in test [4]; -3.6% in test [5]; 8.5% in test [6].

With `O=C1CC2(CC(=O)N1CCc1c[nH]c3ccccc13)OCCO2`, the growth inhibition in test [1] was -1.35%; in test [2], 9.05%; in test [3], 10.1%; in test [4], -0.5%; in test [5], 20.6%; in test [6], -6.15%.

`O=C1CCN(C(=O)C2=CC(=O)OC2)C1`: the growth inhibition in test [1] was -15.2%; in test [2], -1.8%; in test [3], -5.1%; in test [4] it was -33.6%; in test [5], 5.15%; in test [6] it was -2.2%.

As to `C[C@@]1(Cc2ccccc2)C(=O)N2[C@@H](CO)C(c3ccccc3)O[C@]2(C)c2ccccc21` (stereo partly drawn), the growth inhibition is -10.8% in test [1]; 4.7% in test [2]; -14.7% in test [3]; -6.05% in test [4]; -8.8% in test [5]; -29.3% in test [6].

On to `C1=NC(c2ccccc2)=CN(C2CCCCC2)C1(c1ccccc1)C1CCCCC1` (stereo not drawn), for which the growth inhibition is 97.1% (active) in test [1]; 96.5% (active) in test [2]; 97.2% (active) in test [3]; 94.6% (active) in test [4]; 95.7% (active) in test [5]; 96.5% (active) in test [6].

Consider `S=c1nn[nH]n1C1CCCCC1`, for which the growth inhibition is 8.05% in test [1]; -14.3% in test [2]; -1.8% in test [3]; 4.1% in test [4]; 0.85% in test [5]; 9.95% in test [6].

For the compound `CC1OC(OC2C(Oc3cc(O)c4c(=O)cc(-c5ccc(O)cc5)oc4c3)OC(CO)C(O)C2O)C(O)C(O)C1O` (stereo not drawn), the growth inhibition is -6.15% in test [1]; 5.75% in test [2]; -14.2% in test [3]; -19.9% in test [4]; 6.35% in test [5]; -7.65% in test [6].

For `CCOC(=O)[n+]1c(C)ccc2ccccc21`, the growth inhibition is -20% in test [1]; -10.9% in test [2]; -9.55% in test [3]; -23.8% in test [4]; 11% in test [5]; -13.8% in test [6].

As to `CCN(CC)c1ccc(/C=C\c2c(C)cnc3ccccc23)cc1`, the growth inhibition in test [1] was 8.85%; in test [2] it was 10%; in test [3], 17.9%; in test [4] it was -24.4%; in test [5] it was 34.6%; in test [6] it was -9.45%.

`Cc1cc2c(c(C(N)=O)c1C)-c1cccc(Cl)c1C2=O`: the growth inhibition in test [1] was 13.1%; in test [2], 12.2%; in test [3], 9.7%; in test [4] it was 11%; in test [5], 1.35%; in test [6], -1.3%.

On to `ClCCCN1CCN(CCCCl)CC1`, for which the growth inhibition in test [1] is 80.2% (active); in test [2], 70% (active); in test [3] it was 85% (active); in test [4] it was 62.1%; in test [5] it was 80.5% (active); in test [6], 7.75%.

For the compound `COc1ccc(N2C(=O)c3c(C)ccc(C)c3C2=O)cc1`, the growth inhibition in test [1] is -23.8%; in test [2], 6.4%; in test [3], 19.9%; in test [4] it was -0.5%; in test [5], -3.5%; in test [6], 5.15%.

With `COc1ccc(C2=C/C(=C/c3cccc(OC)c3OC)C(=O)O2)cc1`, the growth inhibition in test [1] was -10.6%; in test [2], 0.65%; in test [3] it was 11.9%; in test [4], -30.9%; in test [5] it was -11.2%; in test [6], -5.35%.

Regarding `Cn1nc(-c2ccc(Cl)c(Cl)c2)[n+]([O-])c2c(=O)n(C)c(=O)nc1-2`, the growth inhibition in test [1] is 88.8% (active); in test [2] it was 92.1% (active); in test [3], 88.8% (active); in test [4] it was 89% (active); in test [5], 85.3% (active); in test [6], 91.3% (active).

`CCOC(=O)COc1c(C)cccc1C`: the growth inhibition in test [1] is 17.6%; in test [2], 5.45%; in test [3] it was -2.5%; in test [4], 14.8%; in test [5], 32.5%; in test [6], 12.5%.

Take `CC(C)(C)CC(C)(C(=O)O)C(C)(C)C` (stereo not drawn): the growth inhibition is 4% in test [1]; 9.25% in test [2]; -3.25% in test [3]; -12.6% in test [4]; 3.15% in test [5]; 14.7% in test [6].

With `Cc1ccc(SC(C)/C=C/NNC2=NC(c3ccccc3)C(c3ccccc3)=NN2)cc1` (stereo not drawn), the growth inhibition in test [1] was 35.2%; in test [2], 10.2%; in test [3], 6.05%; in test [4], 30.4%; in test [5], 13.7%; in test [6], 24.1%.

For `COC(=O)c1nc(N)nc(C(=O)OC)c1C(=O)c1ccc(F)cc1`, the growth inhibition in test [1] was 8.55%; in test [2], -1%; in test [3] it was -12.3%; in test [4] it was 5.35%; in test [5] it was 9.4%; in test [6], 20.6%.

Consider `CCO/C=C1/C(=O)N(C)c2c1c(=O)n(C)c(=O)n2C`, for which the growth inhibition in test [1] was -46.9%; in test [2] it was -0.25%; in test [3], -4.05%; in test [4] it was -14.3%; in test [5], -18.1%; in test [6] it was -5.15%.

For the compound `CC(=O)OC1COC(NC(=O)N(CCCl)N=O)C(OC(C)=O)C1OC(C)=O` (stereo not drawn), the growth inhibition was 6.25% in test [1]; 7.55% in test [2]; -25.8% in test [3]; -11.2% in test [4]; -31.2% in test [5]; 48.8% in test [6].

Turning to `OCC1NCC(O)C(O)C1O` (stereo not drawn), the growth inhibition in test [1] was -6.6%; in test [2], -11.6%; in test [3], -14.4%; in test [4], 2.3%; in test [5] it was -8.3%; in test [6], 7.25%.

For the compound `CSc1nc(C)cc(N(C)c2ccccc2)n1`, the growth inhibition in test [1] is -5.9%; in test [2] it was 0.25%; in test [3] it was 8.85%; in test [4] it was -8.9%; in test [5], -18.2%; in test [6], 14.6%.

As to `O=C(/C=C/c1ccccc1)NN1CCOCC1`, the growth inhibition was 13.5% in test [1]; 3.25% in test [2]; 24.1% in test [3]; -34.5% in test [4]; 6.55% in test [5]; -2.95% in test [6].

On to `C/C=C/C=C/CC`, for which the growth inhibition in test [1] was 8.75%; in test [2], -12.3%; in test [3] it was -5.4%; in test [4], 16.2%; in test [5], 16.9%; in test [6], -22.6%.

In the case of `COC(=O)C(Cc1ccccc1)NC(=O)C(CCC(=O)OCc1ccccc1)NC(=O)OC(C)(C)C` (stereo not drawn), the growth inhibition was 30.9% in test [1]; 8.55% in test [2]; 19.8% in test [3]; 19.9% in test [4]; 31.4% in test [5]; 22% in test [6].

Consider `CC(C)N1COC(c2ccccc2)C1` (stereo not drawn), for which the growth inhibition is 6.05% in test [1]; 0.35% in test [2]; -19.1% in test [3]; -17.9% in test [4]; -24.9% in test [5]; -26.1% in test [6].

For `CCOC(=O)Cc1csc(N=Nc2c(O)[nH]c3ccccc23)n1`, the growth inhibition was -2.55% in test [1]; -12.8% in test [2]; 10.6% in test [3]; 7.9% in test [4]; 5.85% in test [5]; 17.6% in test [6].

For the compound `Cc1cc(C)c(S(=O)(=O)O)cc1N`, the growth inhibition was -2.55% in test [1]; 2.1% in test [2]; 6.1% in test [3]; -42% in test [4]; -0.05% in test [5]; -26.1% in test [6].

As for `C[Si](C)(OCCS(=O)(=O)O)C1(Cc2cccc3ccccc23)S(=O)(=O)OCCOS1(=O)=O`, the growth inhibition in test [1] is 13.6%; in test [2], -9.55%; in test [3] it was 2.6%; in test [4], 18.1%; in test [5], 13.1%; in test [6], 17.2%.
